Compound activity (PubChem BioAssay)
HTR5A ag ctr: activates human HTR5A in OPRM1-OPRD1 agonist counter-screen. 340,000 compounds, 0.61% hits. HTR5A agonist assay, luminescence, cell-based. activation, % at 9.3 µM. P47898. AID 504692; in the data active = activation mostly above about 9.5%, no sharp cut-off; inactive = mostly below about 7.6%;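 note: 0% = cells with vehicle only and 100% = reference agonist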
Target sequence (P47898 whole entry, looked up): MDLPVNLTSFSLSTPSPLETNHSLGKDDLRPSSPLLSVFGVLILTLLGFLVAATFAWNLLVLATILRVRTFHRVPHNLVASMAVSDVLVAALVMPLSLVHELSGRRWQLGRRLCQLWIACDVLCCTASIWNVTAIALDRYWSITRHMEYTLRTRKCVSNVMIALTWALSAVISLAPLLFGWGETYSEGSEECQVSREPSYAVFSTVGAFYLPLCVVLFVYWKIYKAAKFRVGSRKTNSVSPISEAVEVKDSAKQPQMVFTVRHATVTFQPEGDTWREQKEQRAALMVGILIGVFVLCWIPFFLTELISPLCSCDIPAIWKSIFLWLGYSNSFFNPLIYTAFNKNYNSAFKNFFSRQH
MsrA inhibitor: inhibits bovine methionine sulfoxide reductase A. purified bovine MsrA, absorbance read-out. inhibition, % at 15.5 µM. 360,000 compounds, 0.75% hits. AID 651718; in the data active = inhibition above about 4.5%;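 note: 0% = vehicle wells with enzyme and 100% = reference inhibitor wells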
HTR5A inv ag: counter-screen for OPRM1-OPRD1 inverse agonists: human HTR5A inverse agonism. P47898. HTR5A cell line, luminescence. inhibition, % at 9.3 µM. 340,000 compounds, 0.083% hits; in the data active = inhibition mostly above about 23%, no sharp cut-off; inactive = mostly below about 18%;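 note: 0% = cells with DMSO and 100% = no-cell wells with DMSO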
OPRM1-OPRD1 ag: agonists of human mu-delta opioid receptor heterodimerization; cells, OPRM1-OPRD1 heterodimerization, luminescence; activation, % at 9.3 µM; 340,000 compounds, 0.3% hits; in the data active = activation above about 18%;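 note: 0% = vehicle-treated cells and 100% = reference agonist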
MOR-DOR inv ag-1: inverse agonist of human OPRM1-OPRD1 heterodimerization | P35372+P41143 | cell-based MOR-DOR heterodimer luminescence, inverse agonism | inhibition, % at 9.3 µM | 340,000 compounds, 0.21% hits; in the data active = inhibition above about 22%, passing the limit was not always enough;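 note: 0% = cells with DMSO and 100% = wells without cells with DMSO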
MsrA act: bovine methionine sulfoxide reductase A activation. activation, % at 10.6 µM. 360,000 compounds, 0.3% hits. purified bovine MsrA, absorbance read-out; in the data active = activation above about 7.5%;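 note: 0% = vehicle and 100% = reference activator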
OPRM1-D1 ag cf: OPRM1-OPRD1 heterodimer agonism, confirmation; activation, % at 9.3 µM; AID 504904; cells, MOR-DOR heterodimerization, luminescence complementation; shares compounds with OPRM1-OPRD1 ag; 830 compounds, 45% hits; in the data active = activation above about 18%;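 note: 0% = vehicle-treated cells and 100% = reference agonist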
HTR5A ag ctr2: activates human HTR5A in OPRM1-OPRD1 agonist counter-screen. shares compounds with OPRM1-OPRD1 ag. HTR5A agonist counterscreen, cell luminescence. activation, % at 9.3 µM. 830 compounds, 8% hits. AID 504905; in the data active = activation above about 17%;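 note: 0% = vehicle-treated cells and 100% = reference agonist response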
OPRM1-D1 inv cf: confirmation of human OPRM1-OPRD1 heterodimerization inverse agonists | inhibition, % at 9.3 µM | shares compounds with MOR-DOR inv ag-1 | 580 compounds, 20% hits | AID 504900 | cells expressing OPRM1/OPRD1 heterodimer, luminescence; in the data active = inhibition above about 32%;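 note: 0% = cells with DMSO and 100% = wells lacking cells with DMSO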
HTR5A inv count: HTR5A inverse agonism, opioid heterodimer counter-screen; AID 504914; inhibition, % at 9.3 µM; shares compounds with MOR-DOR inv ag-1; 580 tested, under 10 active; HTR5A-expressing cells, luminescence;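 note: 0% = cells with DMSO and 100% = no-cell wells with DMSO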
MOR-DOR inv ag-2: inverse agonist of OPRM1-OPRD1 heterodimerization in HTR5A counter-screen; shares compounds with HTR5A inv ag; U2OS counter-screen cells, complementation luminescence; inhibition, % at 9.3 µM; 190 tested, under 10 active; AID 504912;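 note: 0% = cells with DMSO and 100% = wells without cells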
HTR5A inv confrm: HTR5A (human) inverse agonism, confirmation; shares compounds with HTR5A inv ag; HTR5A-expressing cells, luminescence; inhibition, % at 9.3 µM; 190 tested, under 10 active;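 note: 0% = cells with DMSO and 100% = no cells with DMSO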
MsrA activ conf: bovine methionine sulfoxide reductase A activation confirmed; 1,000 compounds, 12% hits; activation, % at 10.6 µM; shares compounds with MsrA act; purified bovine MsrA, absorbance read-out; in the data active = activation above about 4%;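 note: enzyme coupled to thioredoxin and thioredoxin reductase with NADPH; 0% = vehicle wells and 100% = reference activator wells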
MsrA inh confirm: bovine MsrA inhibition, confirmed; shares compounds with MsrA inhibitor; purified bovine MsrA, absorbance read-out; inhibition, % at 15.5 µM; 2,300 compounds, 41% hits; AID 651822; in the data active = inhibition above about 4.5%;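 note: coupled to thioredoxin reductase with NADPH and selenocystamine and DMSO as substrate; 0% = vehicle only and 100% = full effect of reference inhibitor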
The depositor's hits bear a star; i = inactive; . = not tested or not shown. Compounds with a hit are over-represented: about 1.9% of the library has one in this group of screens. Unless noted, the rule behind the calls is not given here.

SMILES	HTR5A ag ctr	MsrA inhibitor	HTR5A inv ag	OPRM1-OPRD1 ag	MOR-DOR inv ag-1	MsrA act	OPRM1-D1 ag cf	HTR5A ag ctr2	MsrA activ conf	others
CCOC(=O)/C(C#N)=C1/C=C(C)NC(c2ccccc2O)=N1	4	2	10	2	-9	-1	.	.	.
Cc1nn(-c2ccccc2)c(N2CCCC2)c1/C=N/NC(=O)c1ccccc1O	-1	1	7	-2	10	-5	.	.	.
CCCCOc1ccc(C2=CSC3=NCCN23)cc1[N+](=O)[O-]	2	0	-9	-4	19	-2	.	.	.
CC(C)(C)c1ccc(C#C[C@@H]2C=C[C@H]3OC(=O)CC/C=C/CCC(=O)OC[C@H]3O2)cc1	.	0	.	.	.	.	.	.	.
Nc1ccc2c(c1)C(=O)C(=O)c1ccccc1-2	4	1	-11	25*	-125	40*	0	1	29*
CCC(=O)NC(Cc1ccccc1)c1nc2ccccc2[nH]1 (stereo not given)	3	0	-11	-2	10	-3	.	.	.
CCOc1ccc2c(c1)/C(=N/N1C(=O)c3ccccc3C1=O)C(=O)N2	-7	2	19	-7	42*	-1	.	.	.	OPRM1-D1 inv cf=-7;HTR5A inv count=7
O=C1C(Nc2ccc(O)cc2)=C/C(=N/S(=O)(=O)c2cccs2)c2ccccc21	5	49*	25	24*	-123	9.9*	0	0	7.9*
Cc1oc2c(c(C)nn2-c2ccccc2)c(=O)c1Cl	.	1	.	.	.	.	.	.	.
CN(C)C(CNC(=S)Nc1ccccc1Cl)c1cccnc1 (stereo not given)	0	-1	5	407*	i	7.9*	387*	-2	-1
O=C(C1=C(c2ccccc2)C(=O)c2ccccc2C1=O)c1ccccc1	3	72*	-9	20*	-132	-1	6	0	.	MsrA inh confirm=59*
Cc1cc(NC(=O)c2ccc(COc3ccc(Cl)c(C)c3)o2)no1	0	1	1	2	-10	-3	.	.	.
CCN(CC)c1ccc(C(=C2C=CC(=[N+](CC)CC)C=C2)c2ccc(N(CC)CC)cc2)cc1	-20	-1	50*	108*	-431	-5	4	33*	.	MOR-DOR inv ag-2=-58;HTR5A inv confrm=-122
O=C1C=C(c2c(O)ccc3ccccc23)c2ccccc2C1=O	10	-1	-39	54*	-280	21*	47*	14	12*
O=C1c2ccccc2C(c2nnnn2C2CCCCC2)N1CCc1ccc(O)cc1 (stereo not given)	.	0	.	.	.	-4	.	.	.
O=C(COC(=O)c1ccc(Br)o1)c1ccc(S(=O)(=O)N2CCCCC2)cc1	-9	-1	22	-17	65*	-8	.	.	.	OPRM1-D1 inv cf=-88;HTR5A inv count=-4
CN(C(=O)[C@H]1O[C@@H](n2cnc3c(=O)[nH]c(N)nc32)[C@H](O)[C@@H]1O)C1CCCCC1	.	0	.	.	.	.	.	.	.
Cc1oc2c(c1C(=O)c1ccccc1)C(=O)C(=O)c1ccccc1-2	1	1	-2	18*	-90	9.3*	21*	5	13*
Cc1ccc(C(=O)COC(=O)CNC(=O)c2ccc(Br)o2)cc1[N+](=O)[O-]	-5	0	23	-11	54*	-2	.	.	.	OPRM1-D1 inv cf=-64;HTR5A inv count=5
CC1(C)CC(=O)C(C2(O)C(=O)Nc3ccccc32)CO1 (stereo not given)	-8	0	22*	-11	55*	-2	.	.	.	OPRM1-D1 inv cf=-110;HTR5A inv count=-63
